Measurements taken from PubChem BioAssay (Tox21).
Results filed as inconclusive are left out. The source made the active and inactive calls. Unless noted, calls follow the shape of the full dose curve.

Legend:
[1] = qHTS assay to identify small molecule antagonists of the estrogen related receptor signaling pathway with the pleiotropic PPARgamma coactivator (PGC) from Tox21 10K library - cell viability counter screen (AID 1224840; active = well fitted cell-killing curve with a large enough effect in the repeat runs, not every such curve was filed as active; also: nearly all actives have a fitted effect of over 40% in size)
Method in brief: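 Following seeding of 2,000 PGC/ERR cells/well and 6 hours' incubation, test compounds were delivered in DMSO. The plates then sat 17.5 hours at 37 C before a fluorogenic live-cell protease reagent (CellTiter-Fluor) was read after 30 min.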

[2] = molecular target: Thyrotropin receptor (Homo sapiens) (UniProt P16473); experiment: qHTS assay to identify small molecule agonists of the thyroid stimulating hormone receptor (TSHR) signaling pathway (AID 1224843); also: nearly all actives have a fitted effect of over 45% in size
Sequence of Thyrotropin receptor (Homo sapiens) (P16473 whole entry, looked up): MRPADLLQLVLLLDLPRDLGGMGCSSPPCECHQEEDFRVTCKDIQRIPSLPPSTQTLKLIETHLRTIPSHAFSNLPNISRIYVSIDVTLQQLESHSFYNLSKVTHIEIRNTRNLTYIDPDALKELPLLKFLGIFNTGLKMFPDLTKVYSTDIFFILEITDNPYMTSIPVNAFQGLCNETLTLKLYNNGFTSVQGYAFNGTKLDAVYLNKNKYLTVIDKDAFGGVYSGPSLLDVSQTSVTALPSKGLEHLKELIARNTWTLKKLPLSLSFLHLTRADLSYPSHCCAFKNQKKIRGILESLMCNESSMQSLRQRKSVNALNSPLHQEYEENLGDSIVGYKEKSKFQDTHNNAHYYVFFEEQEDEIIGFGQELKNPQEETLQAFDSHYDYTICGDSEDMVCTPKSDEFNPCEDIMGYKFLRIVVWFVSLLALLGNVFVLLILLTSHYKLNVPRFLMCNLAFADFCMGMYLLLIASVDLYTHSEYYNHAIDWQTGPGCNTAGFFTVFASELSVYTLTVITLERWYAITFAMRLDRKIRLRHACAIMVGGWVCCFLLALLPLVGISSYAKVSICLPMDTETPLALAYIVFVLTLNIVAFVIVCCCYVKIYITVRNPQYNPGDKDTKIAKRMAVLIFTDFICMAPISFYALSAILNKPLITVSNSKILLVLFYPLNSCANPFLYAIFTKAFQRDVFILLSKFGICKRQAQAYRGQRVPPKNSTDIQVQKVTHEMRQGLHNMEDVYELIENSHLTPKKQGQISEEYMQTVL
Method in brief: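 TSHR-expressing HEK293 cells (800 per well) were exposed to compounds for 30 min at room temperature. cAMP was then detected by HTRF competition with cAMP-d2 and anti-cAMP cryptate, read after 1 h at room temperature. Fifteen concentrations, triplicate.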

[3] = qHTS assay to identify small molecule agonists of the hypoxia (HIF-1) signaling pathway - cell viability counter screen (AID 1224844); also: nearly all actives have a fitted effect of over 50% in size
Method in brief: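 Cells (HRE-bla ME-180, 2,000 per well) sat 5 hrs at 37C, got compound for 17 hrs, were read for CCF4-AM FRET, and were finally lysed with CellTiter-Glo for a 30 min room-temperature luminescence read.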

[4] = qHTS assay to identify small molecule agonists of H2AX (AID 1224845; active = well fitted activation curve with a large enough effect in the signal ratio in the repeat runs, not every such curve was filed as active; the % refers to the signal ratio)
Method in brief: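 Wild-type CHO-K1 cells plated overnight, then exposed 3 hr at 37C to compounds at 15 concentrations (0.76% DMSO). Lysed, then HTRF anti-pH2AX(S139)-cryptate/anti-H2AX-d2 detection after 24 hr at room temperature; emissions 665 and 620 nm.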

[5] = qHTS assay to identify small molecule agonists of the hypoxia (HIF-1) signaling pathway (AID 1224846; active = well fitted activation curve with a large enough effect in the signal ratio in the repeat runs, not every such curve was filed as active; the % refers to the signal ratio)
Method in brief: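 A low-serum medium (0.5% dialyzed FBS) holding 2,000 HRE-bla ME-180 cells per well is preincubated for 5 hrs, dosed with compounds by pintool, and kept a further 17 hrs at 37C, 5% CO2 before CCF4-AM FRET detection of beta-lactamase.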

[6] = qHTS assay to identify small molecule agonists of the estrogen related receptor signaling pathway with the pleiotropic PPARgamma coactivator (PGC) from Tox21 10K library (AID 1224842; active = well fitted curve in the direction sought with a large enough effect in the repeat runs; an effect the other way counts as inactive or inconclusive; also: nearly all actives have a fitted effect of over 15% in size)
Method in brief: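 PGC/ERR reporter cells (NTP line) were seeded 2,000 per well, rested 6 h at 37 C/5% CO2, then pin-dosed with compounds in DMSO for 18 h at 37 C; luciferase read by One-Glo luminescence after 30 min at room temperature.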

[7] = qHTS assay to identify small molecule agonists of H2AX - cell viability counter screen (AID 1224847); also: top concentration of the series differs between compounds; nearly all actives have a fitted effect of over 30% in size
Method in brief: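 Wild-type CHO-K1 cells (10% FBS medium) were plated overnight at 37C, exposed to compounds at 15 concentrations for 3 hr at 37C (0.76% DMSO final), and viability was read as CellTiter-Glo luminescence after 30 min at room temperature.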

[8] = qHTS assay to identify small molecule antagonists of the estrogen related receptor (ERR) signaling pathway from Tox21 library (AID 1224848; active = well fitted curve in the direction sought with a large enough effect in the repeat runs; an effect the other way counts as inactive or inconclusive; also: nearly all actives have a fitted effect of over 50% in size)
Method in brief: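 Cells: ERR line, 2,000/well; 6 h preincubation 37 C/5% CO2. Cpd in DMSO via pin tool; 18 h, 37 C. ONE-Glo, 30 min RT, luminescence.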

[9] = qHTS assay to identify small molecule agonists of the estrogen related receptor (ERR) signaling pathway from Tox21 library (AID 1224849); details: ERR reporter cell line, ONE-Glo luciferase, 18 h; at 92.4 µM (top of the series) unless noted; also: nearly all actives have a fitted effect of over 15% in size
Method in brief: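 Screening used an NTP-provided ERR luciferase cell line. Compounds in DMSO were added 6 h after seeding and left 18 h at 37 C before a 30 min ONE-Glo step and luminescence reading.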
% is scaled to controls: 0 for no effect and ±100 for the full control effect.

CC(C)(O)c1ccc(C(C)(C)O)cc1
inactive: outcome [1] | Potency [2] | outcome [3] | outcome [4] | outcome [5]

CCCCC(O)/C=C(C)/C=C/C=C/C(=O)N1CCCC1=O (configuration not stated)
inactive: outcome [1] | Potency [2] | outcome [3] | outcome [4] | outcome [5]

CNCCc1ccccn1
inactive: outcome [1] | Potency [2] | outcome [3] | outcome [4]

O=C(c1ccccc1)c1cccc(O)c1
inactive: outcome [1] | Potency [2] | outcome [3] | outcome [4] | outcome [5]

O=C1CCCc2c(O)cccc21
inactive: outcome [1] | Potency [6] | outcome [3] | outcome [4] | outcome [5] | outcome [7] | outcome [8] | activity change, positive = activation [9] 0.0223% [at 42.5 µM]

CC(=O)OC1CCC(C(C)(C)C)CC1 (configuration not stated)
inactive: outcome [1] | Potency [2] | outcome [3] | outcome [4] | outcome [5]

COc1cc(NS(=O)(=O)c2ccc(N)cc2)ncn1
inactive: outcome [1] | Potency [2] | outcome [3] | outcome [4]

C/C=C(\C)C=O
inactive: outcome [1] | Potency [2] | outcome [3] | outcome [4] | outcome [5] | outcome [7]

CCCCC(CC)CCC(CC(C)C)OS(=O)(=O)O (configuration not stated)
inactive: outcome [1] | Potency [2] | outcome [3] | outcome [4] | outcome [5] | outcome [7]

CC(C)(C)OC=O
inactive: outcome [1] | Potency [2] | outcome [3] | outcome [4] | outcome [5] | outcome [7]

O=CN1CCCCC1
inactive: outcome [1] | Potency [2] | outcome [3] | outcome [4] | outcome [5] | outcome [7]

CCOc1ccccc1OCCN[C@H](C)Cc1ccc(OC)c(S(N)(=O)=O)c1
inactive: outcome [1] | Potency [2] | outcome [3] | outcome [4] | outcome [5] | outcome [7]

C[C@@H]1NC(=O)[C@@H](N)CNC(=O)[C@H](C2CCNC(N)=N2)NC(=O)/C(=C/NC(N)=O)NC(=O)[C@H](CNC(=O)C[C@@H](N)CCCN)NC1=O (some centres not stated)
inactive: viability change, negative = cytotoxic [1] 10.7% [at 0.349 µM] | activation [2] -10.7% [at 0.349 µM] | activity change, negative = cytotoxicity [3] 3.53% [at 0.29 µM] | activation (H2AX phosphorylation) [4] -2.47% [at 0.582 µM] | activation [5] -0.509% [at 0.291 µM] | activity change, negative = cytotoxicity [7] 1.7% [at 0.582 µM]
